These results are taken from the supplement of paper PMC13380429.

Each structure is given as a SMILES string. Unmarked numbers belong to inactive results.

The assay relates to Vero E6 infected with SARS-CoV-2. Briefly: inhibition of SARS-CoV-2 cytopathic effect; higher = more antiviral protection, active = above 15. As to conditions: 48 h. (Protection from cytopathic effect is a common read-out in antiviral testing.)

In the case of `Nc1ncn([C@@H]2O[C@H](CO)[C@@H](O)[C@H]2O)c(=O)n1` [azacitidine], the “inhibition of SARS-CoV-2 cytopathic effect” value (shortened to “inhibition”) reads like this: (1 nM) -3.6%; (8.33 nM) 0.66%; (100 nM) 0.98%; (833.33 nM) -0.22%; (10000 nM) 0.95%.

On to `C=CCc1ccc(O)c(-c2ccc(O)c(CC=C)c2)c1` [honokiol], for which the “inhibition” value runs as follows: (1 nM) 0.73%; (8.33 nM) -0.89%; (100 nM) -1.94%; (833.33 nM) -0.06%; (10000 nM) -0.26%.

Consider `CN(C)CCOc1ccc(/C(=C(/CCCl)c2ccccc2)c2ccccc2)cc1` [toremifene], for which the “inhibition” value is, setting by setting: (1 nM) 1.37%; (8.33 nM) 1.85%; (100 nM) 1.34%; (833.33 nM) 2.22%; (10000 nM) 23.7% (active).

As for `CO[C@H](C(=O)[C@@H](O)[C@@H](C)O)[C@@H]1Cc2cc3cc(O[C@H]4C[C@@H](O[C@H]5C[C@@H](O)[C@H](O)[C@@H](C)O5)[C@@H](O)[C@@H](C)O4)c(C)c(O)c3c(O)c2C(=O)[C@H]1O[C@H]1C[C@@H](O[C@H]2C[C@@H](O[C@H]3C[C@](C)(O)[C@H](O)[C@@H](C)O3)[C@H](O)[C@@H](C)O2)[C@H](O)[C@@H](C)O1` [plicamycin], the “inhibition” value is 2.66% (1 nM); 3.18% (8.33 nM); 3.85% (100 nM); -3.43% (833.33 nM); -7.42% (10000 nM).

With `O=C(Nc1ccc(F)cc1)N1CCc2ccccc2[C@@H]1c1ccc(C(F)(F)F)cc1`, the “inhibition” value is 0.09% (1 nM); -1.41% (8.33 nM); -0.59% (100 nM); -1.97% (833.33 nM); -1.53% (10000 nM).
